# Test results: PubChem BioAssay (NCATS)
# Inconclusive results are not listed. Where a call stands in place of a potency, no number is given. Activity calls are given as the source filed them. Unless noted, calls come from the whole dose curve.
# Tests used:
# [1] = qHTS for Inhibitors of the Functional Ribonucleoprotein Complex (vRNP) of Lassa (LASV) Arenavirus: LASV Primary Screen - GLuc reporter signal (AID 1347082; calls by dose curve; tested in HEK293 reporter line; note: nearly all actives have a fitted effect of over 60% in size)
# [2] = qHTS for Inhibitors of the Functional Ribonucleoprotein Complex (vRNP) of Lassa (LASV) Arenavirus: Viability assay - alamar blue signal for LASV Primary Screen (AID 1347083; calls by dose curve; tested in HEK293 reporter line; note: nearly all actives have a fitted effect of over 80% in size)
# [3] = qHTS for Inhibitors of the Functional Ribonucleoprotein Complex (vRNP) of Lymphocytic Choriomeningitis Arenaviruses (LCMV): Viability assay - alamar blue signal for LCMV Primary Screen (AID 1347085; calls by dose curve; tested in HEK293 reporter line; note: nearly all actives have a fitted effect of over 80% in size)
# [4] = molecular target: Nucleoprotein (Lymphocytic choriomeningitis virus (strain Armstrong)) (UniProt P09992); experiment: qHTS for Inhibitors of the Functional Ribonucleoprotein Complex (vRNP) of Lymphocytic Choriomeningitis Arenaviruses (LCMV): LCMV Primary Screen - GLuc reporter signal (AID 1347086); note: nearly all actives have a fitted effect of over 70% in size
# [5] = Primary qHTS for inhibitors of SARS-S pseudo-typed particle cell entry (AID 1479145); note: nearly all actives have a fitted effect of over 45% in size
# [6] = Primary qHTS for Huh7 cytotoxicity: counterscreen for inhibitors of MERS-S pseudotyped particle cell entry (AID 1479147); settings: outcome: dose series up to 57.1 µM unless noted
# [7] = Primary qHTS for inhibitors of MERS-S pseudo-typed particle cell entry (AID 1479149); note: nearly all actives have a fitted effect of over 60% in size
# [8] = Primary qHTS for Vero E6 cytotoxicity: counterscreen for inhibitors of SARS-S pseudo-typed particle cell entry (AID 1479150); settings: outcome: dose series up to 57.1 µM unless noted
# [9] = Cytotoxicity counterscreen for inhibitors of SARS-CoV-2 cell entry (AID 1645845); note: nearly all actives have a fitted effect of over 50% in size
# How it was run: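 HEK293-ACE2 cells (Expi293F stably expressing human ACE2) seeded overnight, then compound for 1 h plus 48 h at 37C. Viability as ATP content by luminescence; normalized to wells with cells and media-only wells.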
# [10] = qHTS for inhibitors of Rabies Virus screened against the NCATS CANVASS Library (AID 1347402)
# [11] = Confirmatory qHTS for VERO E6 Cytotoxicity Assay: Counterscreen for SARS-CoV-2 CPE Assay (AID 1508605); note: nearly all actives have a fitted effect of over 60% in size
# [12] = molecular target: Alpha-galactosidase (Coffea arabica) (UniProt Q42656); experiment: Counterscreen for Glucocerebrosidase Inhibitors: qHTS Assay for Coffee Bean alpha-Galactosidase at pH 4.5 (AID 957; active = well fitted curve in the direction sought with a large enough effect; an effect the other way counts as inactive or inconclusive)
# How it was run: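 AC50 values derive from Hill-equation modeling of concentration-response data, normalized to no-enzyme and full-activity controls. The pH 4.5 citrate assay used 2 nM coffee bean enzyme and 80 uM fluorogenic substrate for 20 min.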
# [13] = molecular target: Alpha-galactosidase (Coffea arabica) (UniProt Q42656); experiment: Counterscreen for Glucocerebrosidase Inhibitors: qHTS Assay for Coffee Bean alpha-Galactosidase at pH 5.9 (AID 998; active = well fitted curve in the direction sought with a large enough effect; an effect the other way counts as inactive or inconclusive)
# How it was run: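 Green coffee bean enzyme (2 nM) with 4-methylumbelliferyl alpha-D-galactopyranoside (80 uM) in 50 mM citric acid, 0.005% Tween-20, pH 5.9, 20 min at room temperature; compounds 0.7 nM–77 uM. Stopped at pH 10, fluorescence Ex365/Em440; Hill-fit AC50.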
# [14] = Inducers of the Endoplasmic Reticulum Stress Response (ERSR) in human glioma: Validation (AID 504836; active = well fitted curve in the direction sought with a large enough effect; an effect the other way counts as inactive or inconclusive)
# How it was run: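 Stably transfected U87-MG glioma cells carrying a GRP78-based luciferase sensor; 16 h compound incubation. Luminescence end-point read 10 min after Bright-Glo addition at room temperature.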
# [15] = molecular target: Bile acid receptor (Homo sapiens) (UniProt Q96RI1); experiment: qHTS assay for small molecule agonists of farnesoid X receptor signaling (AID 588527); settings: HEK293T FXR-UAS-bla, beta-lactamase ratio, 16 h; activation: stronger effect = higher value
# How it was run: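 Agonist-mode beta-lactamase reporter in GeneBLAzer FXR-UAS-bla HEK293T cells, titration up to 92 uM, 16 h exposure at 37 C, CCF4 fluorescence. Response scaled to DMSO (0%) and 100 uM chenodeoxycholic acid (100%), then Hill-fitted for EC50 and efficacy.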
# [16] = molecular target: Peroxisome proliferator-activated receptor delta (Homo sapiens) (UniProt Q03181); experiment: qHTS assay for small molecule agonists of peroxisome proliferator-activated receptor delta signaling (AID 588534)
# How it was run: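 Reporter cells were plated and held 5 hrs at 37 C before compounds were added. After 18 hrs at 37 C, CCF4 dye was loaded for 2 hrs at RT and fluorescence measured.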
# [17] = Confirmatory qHTS to identify inhibitors of SARS-CoV-2 cell entry (AID 1645844); note: potency is the fitted concentration of half-maximal effect; nearly all actives have a fitted effect of over 45% in size
# How it was run: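 HEK293-ACE2 cells were pretreated 1 h with compound, then infected with MLV-based pseudoparticles bearing C-terminally truncated Wuhan-Hu-1 spike for 48 h at 37C; luciferase luminescence normalized to spike PP and bald PP wells.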
# [18] = VSVG counterscreen qHTS to identify inhibitors of SARS-CoV-2 cell entry (AID 1645847); note: potency is the fitted concentration of half-maximal effect; nearly all actives have a fitted effect of over 65% in size
# How it was run: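 Luminescence from a luciferase reporter, normalised to bald particle and VSV-G pseudotyped particle wells, is the read-out. Cells are HEK293 expressing human ACE2, exposed to compound 1 h before a 48 h particle infection at 37 °C.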
# [19] = Validation of Assay for Modulators of Lamin A Splicing (AID 1459; active = well fitted curve in the direction sought with a large enough effect in the signal ratio; the % refers to the signal ratio;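 note: cells exposed to compound for two days before reading; ratio rise marks activators and ratio drop marks inhibitors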)
# How it was run: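 HeLa S3 lamin A-EGFP/DsRed2 stable clone, 600 cells/well, Opti-MEM 2% FBS; compounds by pin tool; 48 hrs, 37 °C/5% CO2; Acumen 488 nm scan, objects 10-100 um; GFP/RFP intensity ratio.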
# [20] = qHTS for differential inhibitors of proliferation of Plasmodium falciparum line 7G8 (AID 1815; active = well fitted curve in the direction sought with a large enough effect; an effect the other way counts as inactive or inconclusive;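 note: parasite growth measured after three days of incubation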)
# [21] = qHTS for differential inhibitors of proliferation of Plasmodium falciparum line GB4 (AID 1816; active = well fitted curve in the direction sought with a large enough effect; an effect the other way counts as inactive or inconclusive;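 note: potency is the fitted concentration of half-maximal effect; parasite growth measured after 72 h incubation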); settings: Potency: Plasmodium falciparum GB4 proliferation inhibition
# [22] = qHTS for differential inhibitors of proliferation of Plasmodium falciparum line Dd2 (AID 1882; active = well fitted curve in the direction sought with a large enough effect; an effect the other way counts as inactive or inconclusive; note: nearly all actives have a fitted effect of over 65% in size); settings: Potency: Plasmodium falciparum Dd2 proliferation inhibition
# How it was run: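 SYBR Green I DNA fluorescence read-out, ex 485/em 535 nm. Signals were normalized to 0.29 uM artemisinin and DMSO wells, then corrected using vehicle-only plates flanking each stack. Parasite growth ran 72 h in erythrocytes before lysis.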
# [23] = High Content Imaging Cell-Based qHTS for Inhibitors of the mTORC1 Signaling Pathway in MEF Cells (AID 2667; active = well fitted curve in the direction sought with a large enough effect; an effect the other way counts as inactive or inconclusive;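 note: Tsc2-/- p53-/- MEFs stably re-expressing wild-type Tsc2 exposed 24 h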)
# How it was run: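 WT MEFs (Tsc2-/-, p53-/- re-expressing Tsc2), in DMEM + 10% FBS, were treated with compound for 24 h at 37 C. Cells were then fixed and stained for phospho-rpS6 Ser235/236 with propidium iodide as cell count. Values are % positive cells, with thresholds set against rapamycin-treated cells.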
# [24] = Validation screen for inhibitors of Lassa infection (AID 463096)
# [25] = molecular target: DNA polymerase III PolC-type (Bacillus subtilis (strain 168)) (UniProt P13267); experiment: qHTS Validation Assay for the Inhibitors of DNA Replication in Gram-Positive Bacteria (AID 485295; active = well fitted curve in the direction sought with a large enough effect; an effect the other way counts as inactive or inconclusive;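 note: reconstituted holoenzyme with PolC plus beta clamp SSB and primase; PicoGreen fluorescence of double-stranded DNA made on primed circular M13 template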)
# How it was run: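 First, compound is mixed with the reconstituted replication complex and held at room temperature. Next, circular single-stranded M13Gori with nucleotides starts synthesis. Finally, PicoGreen in EDTA halts the reaction and stains double-stranded product for fluorescence reading.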
# [26] = molecular target: ATP-dependent 6-phosphofructokinase (Trypanosoma brucei brucei) (UniProt O15648); experiment: qHTS Validation Assay to Find Inhibitors of T. brucei phosphofructokinase (AID 485368; active = well fitted curve in the direction sought with a large enough effect; an effect the other way counts as inactive or inconclusive); settings: T. brucei PFK enzyme assay, qHTS 7-point titration; at 57.5 µM (top of the series)
# How it was run: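 Steps: substrate mix (0.5 mM F6P, 0.1 mM ATP, MgCl2, TEA pH 8.0); compound; 1.25 nM T. brucei PFK; 45 min RT; ATP depletion 10 min; ADP-to-ATP detection 10 min; luminescence read; curve fitting and classification.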
# [27] = molecular target: Arylsulfatase A (Homo sapiens) (UniProt P15289); experiment: qHTS screen for enhancers of Arylsulfatase A (ASA1): LOPAC Validation Assay (AID 720538; active = well fitted curve in the direction sought with a large enough effect; an effect the other way counts as inactive or inconclusive)
# How it was run: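 MLD patient fibroblasts (SV40, ASA-I179S), 1536-well; adhere 6 hrs; cpd 48h, 37 degree C, 5% CO2; pNCS 0.5mM final in lysis buffer, 14h RT; stop 1N NaOH final; fluor. Ex525/Em598.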
# [28] = qHTS profiling of the MIPE4 collection as inhibitors of Plasmodium falciparum (3D7) proliferation (AID 743344; call rule not given here); settings: P. falciparum 3D7 in erythrocytes, SYBR Green DNA fluorescence, 72 h; at 28.5 µM (top of the series) unless noted
# How it was run: (§1)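 Erythrocytes infected with P. falciparum (0.3% parasitemia, 2.5% hematocrit) incubated with compounds 72 h at 37 C, 5% CO2. Lysis with saponin/Triton buffer containing SYBR Green I, overnight at room temperature in the dark; DNA fluorescence (485/535 nm) normalised to 0.29 uM artemisinin and DMSO.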
# [29] = qHTS profiling of the MIPE4 collection as inhibitors of Plasmodium falciparum (DD2) proliferation (AID 743345; call rule not given here); settings: P. falciparum Dd2 in erythrocytes, SYBR Green DNA, 72 h; at 28.5 µM (top of the series) unless noted
# How it was run: as §1
# [30] = qHTS profiling of the MIPE4 collection as inhibitors of Plasmodium falciparum (DD2) proliferation (Rep 2) (AID 743346; call rule not given here); settings: P. falciparum Dd2 in erythrocytes, SYBR Green DNA, 72 h; at 28.5 µM (top of the series) unless noted
# How it was run: as §1
# [31] = qHTS profiling of the MIPE4 collection as inhibitors of Plasmodium falciparum (HB3) proliferation (AID 743347; call rule not given here); settings: P. falciparum HB3 in erythrocytes, SYBR Green DNA, 72 h; at 28.5 µM (top of the series) unless noted
# How it was run: as §1
# [32] = Primary qHTS to identify inhibitors of SARS-CoV-2 cell entry (AID 1645846); settings: activity change, negative = inhibition: at 57.1 µM (top of the series) unless noted; note: nearly all actives have a fitted effect of over 45% in size
# How it was run: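 Inhibition of spike-mediated entry was scored in human ACE2-transfected Expi293F cells. Particles were MLV-pseudotyped with Wuhan-Hu-1 S carrying a 19-aa C-terminal deletion; signal was luciferase after two days, scaled between spike PP and fusion-protein-free PP.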
# Nucleoprotein (Lymphocytic choriomeningitis virus (strain Armstrong)), sequence (P09992 whole entry, looked up): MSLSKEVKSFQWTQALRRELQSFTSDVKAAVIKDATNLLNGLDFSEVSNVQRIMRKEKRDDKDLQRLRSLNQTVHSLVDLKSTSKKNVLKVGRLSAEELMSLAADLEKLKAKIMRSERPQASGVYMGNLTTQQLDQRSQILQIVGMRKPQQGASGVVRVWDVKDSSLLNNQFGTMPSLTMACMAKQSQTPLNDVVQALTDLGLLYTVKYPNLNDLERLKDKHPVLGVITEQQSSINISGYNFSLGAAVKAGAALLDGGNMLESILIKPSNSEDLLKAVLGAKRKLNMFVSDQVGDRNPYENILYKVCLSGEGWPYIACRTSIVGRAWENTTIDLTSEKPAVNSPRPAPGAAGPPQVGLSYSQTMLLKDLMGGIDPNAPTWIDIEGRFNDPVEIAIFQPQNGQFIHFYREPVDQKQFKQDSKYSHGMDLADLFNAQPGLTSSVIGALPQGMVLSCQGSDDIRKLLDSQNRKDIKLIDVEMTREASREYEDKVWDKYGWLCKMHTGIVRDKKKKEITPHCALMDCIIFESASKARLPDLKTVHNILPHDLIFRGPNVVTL
# Alpha-galactosidase (Coffea arabica), sequence (Q42656 whole entry, looked up): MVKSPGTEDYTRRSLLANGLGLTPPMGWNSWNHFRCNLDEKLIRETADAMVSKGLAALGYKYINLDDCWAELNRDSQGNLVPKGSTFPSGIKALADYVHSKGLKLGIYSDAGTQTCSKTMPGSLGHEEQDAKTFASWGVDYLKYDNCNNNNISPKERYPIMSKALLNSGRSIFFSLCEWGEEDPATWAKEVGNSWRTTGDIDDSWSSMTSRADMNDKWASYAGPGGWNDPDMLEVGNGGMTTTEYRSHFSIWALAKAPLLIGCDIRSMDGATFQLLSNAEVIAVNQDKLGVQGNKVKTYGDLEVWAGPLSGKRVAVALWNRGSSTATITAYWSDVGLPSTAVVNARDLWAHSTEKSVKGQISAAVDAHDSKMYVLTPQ
# Arylsulfatase A (Homo sapiens), sequence (P15289 whole entry, looked up): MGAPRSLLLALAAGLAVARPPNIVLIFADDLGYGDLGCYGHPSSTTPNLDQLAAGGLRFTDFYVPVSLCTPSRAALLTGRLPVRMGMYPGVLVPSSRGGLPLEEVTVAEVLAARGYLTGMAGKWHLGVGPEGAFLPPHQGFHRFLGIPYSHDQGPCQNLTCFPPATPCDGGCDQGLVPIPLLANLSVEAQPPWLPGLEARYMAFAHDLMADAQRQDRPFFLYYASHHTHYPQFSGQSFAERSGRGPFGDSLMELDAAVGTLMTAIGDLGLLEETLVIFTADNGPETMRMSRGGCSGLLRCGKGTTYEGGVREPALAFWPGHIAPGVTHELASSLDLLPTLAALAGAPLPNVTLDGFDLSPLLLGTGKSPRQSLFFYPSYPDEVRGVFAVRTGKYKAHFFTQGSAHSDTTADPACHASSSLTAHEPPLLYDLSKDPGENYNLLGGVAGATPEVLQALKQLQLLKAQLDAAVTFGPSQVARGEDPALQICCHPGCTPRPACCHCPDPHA
# DNA polymerase III PolC-type (Bacillus subtilis (strain 168)), sequence (P13267 whole entry, looked up): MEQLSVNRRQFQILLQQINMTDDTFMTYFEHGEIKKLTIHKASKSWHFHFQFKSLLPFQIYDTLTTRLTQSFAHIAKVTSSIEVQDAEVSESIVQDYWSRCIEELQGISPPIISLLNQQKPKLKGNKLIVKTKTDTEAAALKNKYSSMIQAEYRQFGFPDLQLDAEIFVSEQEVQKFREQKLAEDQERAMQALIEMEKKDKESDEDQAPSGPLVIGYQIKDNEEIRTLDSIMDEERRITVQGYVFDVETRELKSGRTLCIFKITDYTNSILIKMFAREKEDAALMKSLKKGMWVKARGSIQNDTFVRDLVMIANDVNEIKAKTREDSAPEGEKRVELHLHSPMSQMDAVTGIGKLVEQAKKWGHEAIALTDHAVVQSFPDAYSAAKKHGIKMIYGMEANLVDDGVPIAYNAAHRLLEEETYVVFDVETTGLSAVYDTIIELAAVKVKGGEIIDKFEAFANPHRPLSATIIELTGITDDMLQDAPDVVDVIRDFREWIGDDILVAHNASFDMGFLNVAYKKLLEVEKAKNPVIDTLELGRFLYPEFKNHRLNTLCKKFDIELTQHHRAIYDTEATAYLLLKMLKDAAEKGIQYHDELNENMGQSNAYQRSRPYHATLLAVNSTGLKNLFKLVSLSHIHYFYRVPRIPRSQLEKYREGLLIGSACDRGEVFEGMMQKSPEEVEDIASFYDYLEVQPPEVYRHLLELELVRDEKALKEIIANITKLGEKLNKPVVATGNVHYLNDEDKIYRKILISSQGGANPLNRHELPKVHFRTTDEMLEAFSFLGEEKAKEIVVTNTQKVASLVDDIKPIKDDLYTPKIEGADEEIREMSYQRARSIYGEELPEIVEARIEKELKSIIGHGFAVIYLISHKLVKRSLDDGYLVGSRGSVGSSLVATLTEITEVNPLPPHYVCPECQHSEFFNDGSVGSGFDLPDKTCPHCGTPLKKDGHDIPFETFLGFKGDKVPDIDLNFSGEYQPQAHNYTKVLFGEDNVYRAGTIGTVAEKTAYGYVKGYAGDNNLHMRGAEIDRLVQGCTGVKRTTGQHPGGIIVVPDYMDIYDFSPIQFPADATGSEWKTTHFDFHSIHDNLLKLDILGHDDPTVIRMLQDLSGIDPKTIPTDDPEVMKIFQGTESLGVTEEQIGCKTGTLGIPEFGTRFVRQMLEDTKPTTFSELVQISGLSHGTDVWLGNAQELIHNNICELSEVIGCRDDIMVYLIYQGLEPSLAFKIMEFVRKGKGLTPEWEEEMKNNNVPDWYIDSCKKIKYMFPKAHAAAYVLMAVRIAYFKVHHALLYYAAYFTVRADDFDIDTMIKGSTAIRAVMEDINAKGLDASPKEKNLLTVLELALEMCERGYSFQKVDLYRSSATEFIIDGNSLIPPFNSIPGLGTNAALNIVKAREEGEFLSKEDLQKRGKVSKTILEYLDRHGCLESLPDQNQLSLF
# Peroxisome proliferator-activated receptor delta (Homo sapiens), sequence (Q03181 whole entry, looked up): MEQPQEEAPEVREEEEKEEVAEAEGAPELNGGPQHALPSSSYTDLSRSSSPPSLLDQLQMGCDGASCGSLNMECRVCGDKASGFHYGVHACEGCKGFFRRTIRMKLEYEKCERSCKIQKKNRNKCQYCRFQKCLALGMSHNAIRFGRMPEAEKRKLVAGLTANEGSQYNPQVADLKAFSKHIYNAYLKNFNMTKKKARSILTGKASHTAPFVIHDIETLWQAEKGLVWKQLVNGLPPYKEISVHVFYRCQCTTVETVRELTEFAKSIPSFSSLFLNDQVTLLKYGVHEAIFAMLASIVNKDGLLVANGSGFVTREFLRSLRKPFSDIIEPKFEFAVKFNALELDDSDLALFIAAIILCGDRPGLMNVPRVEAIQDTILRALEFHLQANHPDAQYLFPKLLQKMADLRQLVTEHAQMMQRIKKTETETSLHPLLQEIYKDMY
# ATP-dependent 6-phosphofructokinase (Trypanosoma brucei brucei), sequence (O15648 whole entry, looked up): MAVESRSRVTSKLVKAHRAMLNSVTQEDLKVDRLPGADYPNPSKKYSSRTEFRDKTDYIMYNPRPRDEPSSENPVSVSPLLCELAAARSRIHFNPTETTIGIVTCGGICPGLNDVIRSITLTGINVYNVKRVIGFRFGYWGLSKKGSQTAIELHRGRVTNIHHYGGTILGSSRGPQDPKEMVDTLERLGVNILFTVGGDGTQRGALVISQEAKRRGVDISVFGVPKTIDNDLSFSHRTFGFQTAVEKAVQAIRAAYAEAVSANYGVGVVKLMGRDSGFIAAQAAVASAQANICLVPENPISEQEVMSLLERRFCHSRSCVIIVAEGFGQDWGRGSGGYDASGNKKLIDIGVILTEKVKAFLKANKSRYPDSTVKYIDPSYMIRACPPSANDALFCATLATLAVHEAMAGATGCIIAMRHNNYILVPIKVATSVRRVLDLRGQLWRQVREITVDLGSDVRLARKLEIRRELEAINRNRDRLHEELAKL
# Bile acid receptor (Homo sapiens), sequence (Q96RI1 whole entry, looked up): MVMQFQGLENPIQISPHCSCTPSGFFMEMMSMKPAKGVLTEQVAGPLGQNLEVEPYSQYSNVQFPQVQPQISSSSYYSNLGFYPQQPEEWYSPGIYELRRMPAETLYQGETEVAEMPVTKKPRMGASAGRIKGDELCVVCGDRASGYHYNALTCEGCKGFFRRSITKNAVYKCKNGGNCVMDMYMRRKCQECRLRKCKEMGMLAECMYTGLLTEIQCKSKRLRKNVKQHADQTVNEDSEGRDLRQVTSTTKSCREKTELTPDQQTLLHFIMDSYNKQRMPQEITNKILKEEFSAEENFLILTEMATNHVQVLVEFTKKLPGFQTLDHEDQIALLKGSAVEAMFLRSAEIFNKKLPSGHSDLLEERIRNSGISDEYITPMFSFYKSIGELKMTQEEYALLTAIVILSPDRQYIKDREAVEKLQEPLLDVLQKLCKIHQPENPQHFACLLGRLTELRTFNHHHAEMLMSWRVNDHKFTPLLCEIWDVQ
compound,measurement,setting,value
COc1cc2c(c(OC)c1OC)-c1c(cc3c(c1OC)OCO3)C[C@H](C)[C@@](C)(O)C2,Potency,[1],inactive
same,Potency,[2],inactive
same,Potency,[3],inactive
same,Potency,[4],inactive
same,Potency,[5],inactive
same,outcome,[6],inactive
same,Potency,[7],inactive
same,outcome,[8],inactive
same,Potency,[9],inactive
O=c1c(O)c(-c2ccc(O)c(O)c2)oc2cc(O)ccc12,Potency,[1],inactive
same,Potency,[2],inactive
same,Potency,[3],inactive
same,Potency,[4],inactive
same,outcome,[10],inactive
same,Potency,[9],inactive
Cc1cc(O)c2c(c1)O[C@@]1(C)CC[C@H]3C(C)(C)CCCC34CO[C@@H]2[C@H]41 (stereo partly drawn),Potency,[1],inactive
same,Potency,[2],inactive
same,Potency,[3],inactive
same,Potency,[4],inactive
same,Potency,[5],inactive
same,outcome,[6],inactive
same,Potency,[7],inactive
same,outcome,[8],inactive
same,Potency,[11],inactive
same,Potency,[9],inactive
CCOC(=O)CC(C)C,Potency,[1],inactive
same,Potency,[2],inactive
same,Potency,[3],inactive
same,Potency,[4],inactive
N[C@@H](Cc1ccc(O)c(O)c1)C(=O)O,outcome,[12],inactive
same,outcome,[13],inactive
same,outcome,[14],inactive
same,activation,[15],1.53% (inactive)
same,Potency,[16],inactive
same,Potency,[1],inactive
same,Potency,[2],inactive
same,Potency,[3],inactive
same,Potency,[4],inactive
same,outcome,[5],inactive [at 0.573 µM]
same,outcome,[6],inactive [at 0.573 µM]
same,"activity change, negative = inhibition",[7],3.84% [at 0.573 µM] (inactive)
same,outcome,[8],inactive [at 0.573 µM]
same,Potency,[17],3.83 µM (active)
same,Potency,[9],inactive
same,Potency,[18],0.429 µM (active)
CN1C2CCC1CC(OC(=O)C(CO)c1ccccc1)C2 (stereo not drawn),outcome,[19],inactive
same,Potency,[20],inactive
same,Potency,[21],8.91 µM (active)
same,Potency,[22],inactive
same,Potency,[23],inactive
same,Potency,[24],inactive
same,Potency,[25],inactive
same,outcome,[26],inactive
same,Potency,[27],inactive
same,"parasite growth, % of DMSO control",[28],88.6%
same,"parasite growth remaining, % of DMSO control (lower = more inhibition)",[29],94.5%
same,"parasite growth, % of control (lower = inhibition)",[30],62.2%
same,"growth, % of control",[31],108%
same,Potency,[1],inactive
same,Potency,[2],inactive
same,Potency,[3],inactive
same,Potency,[4],inactive
same,Potency,[9],inactive
same,"activity change, negative = inhibition",[32],-16.5%
O=C1NC(=O)C(Cc2ccc(O)cc2)N1 (stereo not drawn),Potency,[1],inactive
same,Potency,[2],inactive
same,Potency,[3],inactive
same,Potency,[4],inactive
